Read-out in assay [1]: Interferon-gamma inducible Protein 10 (IP10), CXCL10 (gene 3627)
Kind of assay: BSK_hDFCGF_IP10: BioMAP Diversity Plus: hDFCGF Assay for Interferon-gamma inducible Protein 10 (IP10) Biomarker Activity (AID 2283053). To be noted: primary human foreskin fibroblasts; actives raise or lower the signal. The essentials: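 Primary human foreskin fibroblasts exposed to chemicals for 24 h. IP-10 measured by ELISA; changes fitted bidirectionally against DMSO baseline.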

Read-out in assay [2]: Urokinase-type plasminogen activator receptor (uPAR), PLAUR (gene 5329)
In words: BSK_CASM3C_uPAR: BioMAP Diversity Plus: CASM3C Assay for Urokinase-type plasminogen activator receptor (uPAR) Biomarker Activity (AID 2283054).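 Further: cell-surface uPAR protein level quantified by ELISA.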 The note with it: primary human coronary artery smooth muscle cells; actives raise or lower the signal.

Read-out in assay [3]: Vascular cell adhesion molecule 1 (VCAM1), VCAM1 (gene 7412)
Kind of assay: BSK_CASM3C_VCAM1: BioMAP Diversity Plus: CASM3C Assay for Vascular cell adhesion molecule 1 (VCAM1) Biomarker Activity (AID 2283055).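 Further: VCAM-1 protein level quantified by ELISA on the cells.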 To be noted: primary human coronary artery smooth muscle cells; actives raise or lower the signal.

Read-out in assay [4]: Collagen III, COL3A1 (gene 1281)
Kind of assay: BSK_hDFCGF_CollagenIII: BioMAP Diversity Plus: hDFCGF Assay for Collagen III Biomarker Activity (AID 2283056). To be noted: primary human foreskin fibroblasts; actives raise or lower the signal. The essentials:
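Cells: human foreskin fibroblasts, primary. Dosing followed by 24 h incubation, then ELISA for collagen III. Both increases and decreases scored relative to DMSO.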

Read-out in assay [5]: Epidermal growth factor receptor (EGFR), EGFR (gene 1956)
Kind of assay: BSK_hDFCGF_EGFR: BioMAP Diversity Plus: hDFCGF Assay for Epidermal growth factor receptor (EGFR) Biomarker Activity (AID 2283057). The note with it: primary human foreskin fibroblasts; actives raise or lower the signal. The essentials: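 Primary human foreskin fibroblasts (hDFCGF system), sampled 24 h after dosing; EGFR quantified by ELISA. Bidirectional fit relative to DMSO baseline; SRB total-protein staining in parallel cultures for cytotoxicity.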

Read-out in assay [6]: Interleukin-8 (IL8), CXCL8 (gene 3576)
Kind of assay: BSK_hDFCGF_IL8: BioMAP Diversity Plus: hDFCGF Assay for Interleukin-8 (IL8) Biomarker Activity (AID 2283058). To be noted: primary human foreskin fibroblasts; actives raise or lower the signal. The method in brief: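 IL-8 levels from compound-treated primary human fibroblasts were read by ELISA at 24 h, with DMSO serving as baseline for bidirectional fitting.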

Assay [7] is described as follows: BSK_hDFCGF_Proliferation: Cell Proliferation Assessment in the BioMAP Diversity Plus: hDFCGF Assay (AID 2283059).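 Further: curves fitted for both rise and fall of signal versus DMSO baseline.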 To be noted: primary human foreskin fibroblasts. The method in brief: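 Primary human foreskin fibroblasts, sub-confluent; […]; 10% TCA fix, 0.1% SRB stain, A560 total protein. Gain/loss fitted bidirectionally vs DMSO control.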
Read-out in assay [8]: Macrophage colony-stimulating factor (MCSF), CSF1 (gene 1435)
In words: BSK_hDFCGF_MCSF: BioMAP Diversity Plus: hDFCGF Assay for Macrophage colony-stimulating factor (MCSF) Biomarker Activity (AID 2283060). The note with it: primary human foreskin fibroblasts; actives raise or lower the signal. The method in brief:
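M-CSF levels, determined by ELISA, are taken at 24 h after dosing human skin fibroblasts. Responses in either direction are fitted with DMSO serving as the baseline.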

Read-out in assay [9]: TIMP metallopeptidase inhibitor 1 (TIMP1), TIMP1 (gene 7076)
In words: BSK_hDFCGF_TIMP1: BioMAP Diversity Plus: hDFCGF Assay for TIMP metallopeptidase inhibitor 1 (TIMP1) Biomarker Activity (AID 2283062). The note with it: primary human foreskin fibroblasts; actives raise or lower the signal. The method in brief: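 Fibroblasts from human foreskin are treated with test chemical and harvested at 24 h. TIMP-1 is quantified by ELISA, and gain or loss of signal is scored against DMSO.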

Read-out in assay [10]: Monokine induced gamma interferon (MIG), CXCL9 (gene 4283)
Kind of assay: BSK_hDFCGF_MIG: BioMAP Diversity Plus: hDFCGF Assay for Monokine induced gamma interferon (MIG) Biomarker Activity (AID 2283063). To be noted: primary human foreskin fibroblasts; actives raise or lower the signal. The essentials: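 MIG signal, determined by ELISA, reflects 24 h chemical exposure of human skin primary fibroblasts. DMSO serves as negative control and baseline.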

Read-out in assay [11]: Matrix Metallopeptidase 1 (MMP1), MMP1 (gene 4312)
In words: BSK_hDFCGF_MMP1: BioMAP Diversity Plus: hDFCGF Assay for Matrix Metallopeptidase 1 (MMP1) Biomarker Activity (AID 2283064). The note with it: primary human foreskin fibroblasts; actives raise or lower the signal. The method in brief:
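Primary human foreskin fibroblasts in the hDFCGF system were dosed with test chemical, and MMP1 was measured by ELISA 24 h later. Values come from bidirectional curve fitting against the DMSO baseline.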

Read-out in assay [12]: Plasminogen activator inhibitor-1 (PAI1), SERPINE1 (gene 5054)
Kind of assay: BSK_hDFCGF_PAI1: BioMAP Diversity Plus: hDFCGF Assay for Plasminogen activator inhibitor-1 (PAI1) Biomarker Activity (AID 2283066). To be noted: primary human foreskin fibroblasts; actives raise or lower the signal. The essentials: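 Human foreskin fibroblast primary cells, 24 h chemical exposure; PAI-1 measured by ELISA. Bidirectional fitting relative to DMSO; parallel cultures stained with SRB for total protein to flag overt cytotoxicity.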

Read-out in assay [13]: Intercellular Adhesion Molecule 1 (ICAM1), ICAM1 (gene 3383)
In words: BSK_KF3CT_ICAM1: BioMAP Diversity Plus: KF3CT Assay for Intercellular Adhesion Molecule 1 (ICAM1) Biomarker Activity (AID 2283067). To be noted: primary human keratinocytes with fibroblasts; actives raise or lower the signal. The essentials:
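Dose the keratinocyte/fibroblast co-culture, wait 24 h, measure ICAM-1 by ELISA, then fit increases or decreases against DMSO. Cytotoxicity is checked in parallel cultures by SRB total-protein staining.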

Read-out in assay [14]: Interferon-gamma inducible Protein 10 (IP10), CXCL10 (gene 3627)
In words: BSK_KF3CT_IP10: BioMAP Diversity Plus: KF3CT Assay for Interferon-gamma inducible Protein 10 (IP10) Biomarker Activity (AID 2283068). To be noted: primary human keratinocytes with fibroblasts; actives raise or lower the signal. The essentials: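 In a primary skin co-culture of keratinocytes and fibroblasts, IP-10 is quantified by ELISA at 24 h after dosing. SRB staining of parallel wells monitors overt toxicity. Curves are fitted both directions against DMSO.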

Assay [15] in a line: BSK_KF3CT_SRB: Viability Assessment in the BioMAP Diversity Plus: KF3CT Assay (AID 2283069).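 Further: total protein by sulforhodamine B staining as a cytotoxicity measure.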 To be noted: primary human keratinocytes with fibroblasts. The method in brief:
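Human primary keratinocyte plus foreskin fibroblast co-culture exposed to chemicals for 24 h. Total protein measured by 0.1% sulforhodamine B staining after 10% TCA fixation, read at 560 nm; bidirectional fitting versus DMSO baseline.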

Read-out in assay [16]: Interleukin-1 alpha (IL1a), IL1A (gene 3552)
Kind of assay: BSK_KF3CT_IL1a: BioMAP Diversity Plus: KF3CT Assay for Interleukin-1 alpha (IL1a) Biomarker Activity (AID 2283070). The note with it: primary human keratinocytes with fibroblasts; actives raise or lower the signal. The essentials: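 Human keratinocyte plus foreskin fibroblast primary co-culture, sampled 24 h after chemical dosing. IL-1a measured by ELISA; responses fitted bidirectionally against DMSO baseline (negative control), so gain or loss of signal both count.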

Read-out in assay [17]: TIMP metallopeptidase inhibitor 2 (TIMP2), TIMP2 (gene 7077)
Kind of assay: BSK_KF3CT_TIMP2: BioMAP Diversity Plus: KF3CT Assay for TIMP metallopeptidase inhibitor 2 (TIMP2) Biomarker Activity (AID 2283071). To be noted: primary human keratinocytes with fibroblasts; actives raise or lower the signal. The method in brief: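 Co-culture of human primary keratinocytes and foreskin fibroblasts, measured 24 h after chemical dosing. TIMP-2 quantified by ELISA and fitted in both directions relative to DMSO. Cytotoxicity checked in parallel cultures by SRB total-protein staining.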

Read-out in assay [18]: Transforming growth factor beta 1 (TGFb1), TGFB1 (gene 7040)
Kind of assay: BSK_KF3CT_TGFb1: BioMAP Diversity Plus: KF3CT Assay for Transforming growth factor beta 1 (TGFb1) Biomarker Activity (AID 2283072). The note with it: primary human keratinocytes with fibroblasts; actives raise or lower the signal. The essentials: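 Human keratinocyte/foreskin fibroblast co-culture; TGF-b1 measured by ELISA 24 h after dosing, fitted bidirectionally versus DMSO. Cytotoxicity checked in parallel cultures by total protein (SRB staining, 560 nm).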

Read-out in assay [19]: Vascular cell adhesion molecule 1 (VCAM1), VCAM1 (gene 7412)
In words: BSK_hDFCGF_VCAM1: BioMAP Diversity Plus: hDFCGF Assay for Vascular cell adhesion molecule 1 (VCAM1) Biomarker Activity (AID 2283065).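 On AC50: VCAM-1 protein level quantified by ELISA after 24 h chemical exposure.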 The note with it: primary human foreskin fibroblasts; actives raise or lower the signal. The essentials:
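Cells are dosed, cultured for 24 h, then VCAM-1 is quantified by ELISA; signal increases and decreases are both fitted relative to DMSO.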

Active and inactive are the calls of the source. How the source made its calls: active means hit-call score of the fitted dose curve at least 0.9, where 1 is the maximum; inactive means score below 0.9.

As usually defined, the AC50 is the concentration at which the activity in the assay is half-maximal. For `C#CCOC(=O)/C=C(C)/C=C/CC(C)CCCC(C)C` (centres undefined), the outcome in [1], in [2], in [3], in assay [5], in assay [6] and in assay [7] was inactive. For the same molecule, the outcome in [9], in [10], in assay [11], in assay [13], in [14] and in assay [15] was inactive. For the same molecule, the outcome in [16], in [17] and in assay [18] was inactive. Besides, the AC50 is 12.6 µM (active) in assay [4], 10 µM (active) in [8] and 11.6 µM (active) in [12].

Consider `NC(=O)CCl`, for which the outcome in [1], in [2], in assay [3], in assay [5], in [6] and in [7] was inactive. Also, the outcome in assay [8], in assay [9], in assay [10], in [11], in assay [12] and in [13] was inactive. The result in assay [14], in assay [15], in assay [16], in assay [17] and in assay [18] was inactive. Besides, the AC50 in [4] is 9.58 µM (active).

As for `Cc1ccccc1OP(=O)(Oc1ccccc1)Oc1ccccc1`, the concentration at half-maximal activity (AC50) in [1] was 19 µM (active); in [4], 2.84 µM (active); in [7] it was 20 µM (active); in assay [8], 10.5 µM (active); in assay [9] it was 14.5 µM (active); in assay [10], 20 µM (active). The half-maximal activity concentration (AC50) in assay [11] was 27.4 µM (active); in assay [19], 5.06 µM (active); in assay [16] it was 20 µM (active); in [17] it was 14.4 µM (active); in assay [18], 0.016 µM (active). The result in [2], in assay [3], in assay [5], in assay [6], in assay [12] and in assay [14] was inactive. Moreover, in [15], the outcome was inactive.

Consider `CC(C)(COCC1CO1)COCC1CO1` (centres undefined), for which the result in assay [1], in [2], in assay [3], in assay [4], in assay [5] and in assay [6] was inactive. Further, the outcome in assay [8], in assay [9], in assay [10], in [11], in assay [12] and in assay [13] was inactive. For the same molecule, the outcome in [14], in [15], in assay [16], in assay [17] and in assay [18] was inactive. Besides, in assay [7], the AC50 is 20 µM (active).

Take `O=[N+]([O-])c1cccc2ccccc12`: the outcome in [1], in [3], in assay [4], in [5], in assay [6] and in assay [7] was inactive. Also, the outcome in [8], in assay [9], in assay [10], in assay [11], in assay [12] and in [14] was inactive. For the same molecule, the result in assay [15], in assay [16], in [17] and in [18] was inactive. Besides, the AC50 in assay [2] is 20 µM (active).

For the molecule `O=S(=O)(c1ccc(Cl)cc1)c1cc(Cl)c(Cl)cc1Cl`, the outcome in assay [1], in assay [5], in assay [6], in assay [8], in assay [9] and in assay [10] was inactive. The outcome in assay [11], in assay [19], in assay [14], in assay [15] and in assay [16] was inactive. Also, the concentration at half-maximal activity (AC50) was 20 µM (active) in [2]; 0.016 µM (active) in [3]; 3.97 µM (active) in assay [4]; 20 µM (active) in assay [7]; 12.7 µM (active) in assay [17]; 5.16 µM (active) in assay [18].

With `O=C(N[C@H]1CN2CCC1CC2)c1ccc2c(c1)OCCO2`, the result in assay [1], in assay [2], in [3], in assay [4], in assay [5] and in assay [6] was inactive. For the same molecule, the outcome in [7], in assay [8], in assay [9], in [10], in assay [11] and in assay [19] was inactive. Moreover, the outcome in assay [12], in assay [14], in assay [15], in assay [16], in assay [17] and in assay [18] was inactive.

These data come from PubChem BioAssay (EPA / NIEHS).
